MITF TRPM1 inh – inhibitors of MITF-dependent TRPM1 promoter reporter, primary screen, cell-based, SK-MEL-5, single point, luciferase; SK-MEL-5 TRPM1 promoter luciferase, 24 h; inhibition, % at 12.5 µM; 330,000 tested, 0.83% active; AID 488899, 2010;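 active means mean inhibition across replicates of 60% or more, whatever share of single replicates reaches that level; inconclusive means some that reach 60%, reason not given; inactive means mean inhibition across replicates below 60%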
PAX8 inh HTS – inhibitors of PAX8-driven TPO luciferase reporter, primary screen, RMG-I cells, single concentration | AID 652154, 2013 | 360,000 tested, 1.2% active | inhibition, % at 12.6 µM | SteadyGlo, 24 h;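 active means mean replicate inhibition at least 60% with every replicate also reaching 60%; inconclusive means only one of the two criteria is met; inactive means mean below 60% and not all replicates reaching 60%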;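 further: luciferase light reporting Pax8 driven TPO promoter activity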
Shn3 inh set2 – reduction of Shn3 3'UTR firefly luciferase signal, primary screen, Schnurri-3 inhibitor project, cell-based, Clone20 osteoblasts, set 2; Clone20 osteoblast Shn3 3'UTR firefly luciferase, 24 h; inhibition, % at 12.5 µM; 360,000 tested, 0.52% active;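 active means mean inhibition of at least 75% with every replicate also reaching 75%; inconclusive means mean inhibition at least 75% but some replicate below; inactive means mean inhibition below 75%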
aSyn UTR inh – MLPCN primary screen, SNCA 5' untranslated region | alpha-synuclein 5'UTR reporter, inhibitor activity | inhibition, % (tested at 7.5 µM) | 300,000 tested, 0.82% active | AID 1813, 2009; in the data active means inhibition above about 60%; inconclusive means no clear call, values can overlap the other calls;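 further: H4 neuroglioblastoma cells stably carrying SNCA 5'UTR luciferase fusion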
LMP1 NFkB inh – EBV LMP1-driven NF-kappaB luciferase reporter inhibitors, primary screen, cell-based, luminescence, single point; 350,000 tested, 0.69% active; inhibition, % at 12.5 µM; LMP1-induced NF-kappaB luciferase reporter cells; in the data active means inhibition above about 41%; inconclusive means no clear call, values can overlap the other calls
Large screens that a line does not name were inactive; ! = not confirmed by another sample. This is a sample that favours compounds with a hit; in the whole collection about 2.1% have one here.

Cn1cc(SCC(=O)NCC2CCCO2)c2ccccc21 (configuration not stated)	LMP1 NFkB inh 85
COc1ccc2nc(NC(=O)C3CCN(S(=O)(=O)c4cccc5nsnc45)CC3)sc2c1	MITF TRPM1 inh 73.9, PAX8 inh HTS 62.9 (no result: aSyn UTR inh)
CC(=O)[C@@]1(O)CC[C@H]2[C@@H]3CCC4=CC(=O)CC[C@]4(C)[C@H]3[C@@H](O)C[C@@]21C	LMP1 NFkB inh 56
COc1ccc(O)c(C(=O)c2cc(SCC(=O)O)c3nc4sc5c(c4c(=O)n3c2)CCCC5)c1	none
Oc1ccc(CN2CCN(Cc3ccccc3)CC2)c2cccnc12	none
COc1ccc(S(=O)(=O)Nc2ccc3c(c2)CC(=O)N([C@@H](C)CO)C[C@H](C)[C@H](CN(C)S(=O)(=O)c2ccc(C)cc2)O3)cc1	PAX8 inh HTS 71.9 (no result: MITF TRPM1 inh, Shn3 inh set2, aSyn UTR inh, LMP1 NFkB inh)
Cc1ccc(S(=O)(=O)n2cccc2/C=C/[N+](=O)[O-])cc1	Shn3 inh set2 94.5 (no result: MITF TRPM1 inh, aSyn UTR inh)
CCOC(=O)c1c(C)[nH]c(C(=O)COC(=O)CCS(=O)(=O)c2ccc(C)cc2)c1C	none
C[C@@H]1COC(=O)[C@H](Cc2ccc(F)cc2)CC/C=C/C[C@@H](CC(=O)N[C@@H](CO)Cc2ccccc2)C(=O)N1	none (no result: aSyn UTR inh)
Cc1ccc(Nc2cc(C)nn2-c2nc(C)cc(=O)[nH]2)cc1	MITF TRPM1 inh 98.4 (no result: PAX8 inh HTS)
COc1ccc(S(=O)(=O)N2CCN(CC(=O)Nc3ccc(F)c(F)c3)CC2)cc1	none (no result: PAX8 inh HTS)
CCCOc1ccccc1N/C(N)=N/c1nc(C)cc(C)n1	none
Cc1ccc(S(=O)(=O)Nc2cccc3ncccc23)cc1	none
O=S(=O)(NCCS(=O)(=O)N1CCN(c2ccc(F)cc2)CC1)c1ccccc1	none (no result: MITF TRPM1 inh, aSyn UTR inh)
COc1ccc(S(=O)(=O)N(C)C[C@@H]2Oc3ccc(NS(=O)(=O)c4ccc(C)cc4)cc3CC(=O)N([C@H](C)CO)C[C@@H]2C)cc1	none (no result: MITF TRPM1 inh, Shn3 inh set2, aSyn UTR inh, LMP1 NFkB inh)
C[C@@H](NCCc1ccc(O)cc1)[C@@H](O)c1ccc(O)cc1	none
C/C(=N\NC(=O)c1cc(-c2cccnc2)nc2ccccc12)c1ccc(O)cc1O	aSyn UTR inh 105.0 (no result: PAX8 inh HTS)
CSc1ncc(Cl)c(C(=O)Nc2nnc(SC)s2)n1	none (no result: PAX8 inh HTS)
C[C@H](CO)N1C[C@H](C)[C@@H](CN(C)C(=O)Nc2cc(F)ccc2F)Oc2cc(/C=C/c3ccccc3)ccc2S1(=O)=O	PAX8 inh HTS 66.4 (no result: MITF TRPM1 inh, Shn3 inh set2, aSyn UTR inh, LMP1 NFkB inh)
COc1ccc([Si](C)(C)[C@H]2[C@H](CCO)O[C@@]3(C(=O)N(c4ccccc4)c4ccccc43)[C@@H]2C)cc1	PAX8 inh HTS 103 (no result: MITF TRPM1 inh, Shn3 inh set2, aSyn UTR inh, LMP1 NFkB inh)
CCOc1ccc2nc(N(CCCN(C)C)C(=O)c3ccc4c(c3)CCCC4)sc2c1	none
C[C@H](CO)N1C[C@H](C)[C@@H](CN(C)Cc2ccc(-c3ccccc3)cc2)Oc2ccc(NS(=O)(=O)c3ccc(F)cc3)cc2CC1=O	PAX8 inh HTS 76 (no result: MITF TRPM1 inh, Shn3 inh set2, aSyn UTR inh, LMP1 NFkB inh)
Cc1ccc(-n2nc(CC#N)c(C#N)c2N)cc1	none
CC(C)NC(=O)N(C)C[C@H]1Oc2c(NC(=O)Nc3ccc4c(c3)OCO4)cccc2C(=O)N([C@H](C)CO)C[C@@H]1C	LMP1 NFkB inh 82.9 (no result: aSyn UTR inh)
Cc1cccc(NC2=NC(C)(C)N=C(N)N2)c1	aSyn UTR inh 98.4
Cc1cc(N2C(=O)C=CC2=O)c([N+](=O)[O-])cc1C	Shn3 inh set2 89.4 (no result: PAX8 inh HTS)
CC1CCCCN1CC(=O)NC(c1ccccc1)c1ccccc1 (configuration not stated)	none
O=C(NCC1CCCO1)C1CC(=O)N(C2CCCCCC2)C1 (configuration not stated)	none (no result: PAX8 inh HTS)
COC(=O)c1c(O)ccc(Oc2ccccc2)c1C(=O)OC	LMP1 NFkB inh 47.2 (no result: PAX8 inh HTS)
CC(C)(C)OC(=O)NCCCCCNC(=O)c1[nH]cnc1C(=O)N[C@@H](CCCCNC(=O)OC(C)(C)C)C(=O)OC(C)(C)C	none (no result: PAX8 inh HTS)
CC(C)(C)OC(=O)NCCCC[C@H](NC(=O)c1nc[nH]c1C(=O)N[C@@H](CCCCNC(=O)OC(C)(C)C)C(=O)OC(C)(C)C)C(=O)OC(C)(C)C	PAX8 inh HTS 75.7
CCN(CC(=O)Nc1ccc(NC(C)=O)cc1)C(=O)C1CCN(C(=O)c2ccccc2C)CC1	none (no result: aSyn UTR inh)
Cc1ccc(NC(=O)c2cc3ccccc3o2)cc1S(=O)(=O)N(C)C	none (no result: PAX8 inh HTS, aSyn UTR inh)
CC(C)[C@H](NC(=O)c1ccccc1Cl)C(=O)Nc1nc(-c2ccccn2)cs1	aSyn UTR inh 64
COc1ccc(Nc2ccc3c(c2)=NC2(CCCCC2)[N+]=3[O-])cc1	MITF TRPM1 inh 86.5, PAX8 inh HTS 75.2, LMP1 NFkB inh inconclusive
COc1cccc2sc(N(CCCN(C)C)C(=O)c3ccc(S(=O)(=O)N4CCCc5ccccc54)cc3)nc12	aSyn UTR inh 64.1 (no result: PAX8 inh HTS)
CCOc1ccc(OCc2cccc(C(=O)N3CCCCCC3)c2)cc1	aSyn UTR inh 76, LMP1 NFkB inh 53
COc1ccc(S(=O)(=O)Nc2ccc3c(c2)C(=O)N([C@@H](C)CO)C[C@H](C)[C@@H](CN(C)Cc2ccc(C(F)(F)F)cc2)OCCCC[C@H](C)O3)cc1	PAX8 inh HTS 106.0 (no result: MITF TRPM1 inh, Shn3 inh set2, aSyn UTR inh, LMP1 NFkB inh)
Cc1ccc(S(=O)(=O)Nc2ccc(O)c3ncccc23)cc1	Shn3 inh set2 92
C=C1C(=O)OC2C=C(CO)C3OC3C3OC3(C)CC(OC(=O)/C(=C/C)COC(C)=O)C12 (configuration not stated)	MITF TRPM1 inh 84.5, PAX8 inh HTS 83.0, Shn3 inh set2 93.3, LMP1 NFkB inh 70.2 (no result: aSyn UTR inh)
Cc1noc(C)c1S(=O)(=O)N(C)C[C@H]1OCCCC[C@@H](C)Oc2ccc(NC(=O)NC(C)C)cc2C(=O)N([C@H](C)CO)C[C@@H]1C	none (no result: MITF TRPM1 inh, Shn3 inh set2, aSyn UTR inh, LMP1 NFkB inh)
C[C@H](CO)N1C[C@H](C)[C@@H](CN(C)C(=O)CCN(C)C)OCc2ccccc2-c2c(n(C)c3ccccc23)C1=O	PAX8 inh HTS 65 (no result: MITF TRPM1 inh, Shn3 inh set2, aSyn UTR inh, LMP1 NFkB inh)
COc1ccc(C(=O)CC(=O)C(=O)Nc2ccc(C)cc2Cl)cc1	none
CCCOc1ccc(C(=O)NNC(=S)NC(=O)c2cccs2)cc1	none
COc1ccc(OCCN(C)Cc2c(O)ccc3ccccc23)cc1	PAX8 inh HTS 62
O=C(NCCc1ccccc1)c1cccnc1	none
CC(=O)N1CCCc2cc(S(=O)(=O)N3CCCC(C(=O)N4CCN(c5ccccc5)CC4)C3)ccc21 (configuration not stated)	none
CCCC[n+]1ccn(-c2nc3ccccc3nc2[N-]S(=O)(=O)c2ccc(Br)cc2)c1	none
NC(=S)N/N=C/c1ccc(/C=N/NC(N)=S)cc1	none (no result: MITF TRPM1 inh)
CN1C[C@@H]2[C@@H]3C(=O)N(Cc4ccccc4)C(=O)[C@@H]3[C@](Cc3ccccc3)(C1=O)N2C(=O)c1ccc(C(C)(C)C)cc1	PAX8 inh HTS 99.5 (no result: aSyn UTR inh)
N#CNC(=Nc1ccccc1)SCc1ccc(C(=O)O)cc1	none
CCn1c2ccccc2c2cc(/C=N/NC(=O)c3cccc(C)c3)ccc21	LMP1 NFkB inh 87.8 (no result: PAX8 inh HTS)
O=C(COC(=O)Cc1cccc(C(F)(F)F)c1)NCC1CCCO1 (configuration not stated)	none (no result: PAX8 inh HTS)
Cc1ccc2nc(C3CCCN3Cc3nc(CCC(C)C)no3)[nH]c2c1 (configuration not stated)	none

High-throughput results deposited in PubChem BioAssay by Broad Institute.
